Measured values from ChEMBL document CHEMBL3988442, “University of Dundee, Small-Polar-MMV Screening Library” (2021).

Molecular target: AMP-activated protein kinase, AMPK (Homo sapiens) (UniProt P54646+O43741+P54619+Q9UGJ0+Q9Y478+Q13131+Q9UGI9)
Assay: AMP-dependent Kinase enzyme assay. An in vitro enzyme assay that detects ADP turnover that is directly proportional to AMPK activity. This uses naive AMPK that is activated during the assay with MK-8722
Type: functional
Set-up: scale not given: direction of the effect not stated beside the values
Settings: 30 µM

Row | Compound | Percent Effect [%]
1 | CC(C)OCCCNC(=O)CN1CCN(c2nccs2)C(C)C1 (stereo not given) | 13.6
2 | CCOC(=O)C1(NCC(=O)Nc2cc(C)ccc2OC)CCCC1 | 0.781
3 | Cc1cc(C(=O)N2CCNC(=O)CC2)c(C)n1CC(F)(F)F | -2.89
4 | Cc1cc(O)n2nc(C3CCN(C(=O)c4ccccn4)CC3)cc2n1 | 6.67
5 | CNC(=O)[C@@H](C)NC(=O)c1cc(-c2ccc(F)cc2)c(C)s1 | 2.33
6 | CC(C)[C@H]1CN(Cc2ccccn2)C[C@@H]1NC(=O)CCS(C)(=O)=O | 9.37
7 | Cc1nccn1CCN(C)C(=O)c1cn(-c2ccccc2)nn1 | -5.19
8 | Fc1ccc(OCCCNC2=NCCCN2)cc1 | 0.73
9 | CN1C[C@@H]2CC[C@H](CC1=O)N2C(=O)c1cc2ccccc2[nH]c1=O | 5.77
10 | Cn1cnnc1C1CCCN(c2nc3ccccc3o2)C1 (stereo not given) | -1.42
11 | CC(NC(=O)Nc1ccc(-c2csnn2)cc1)C(=O)NC(C)(C)C (stereo not given) | -8.32
12 | COCCNC(=O)N1CCOCC1c1c(C)nn(C)c1C (stereo not given) | -0.499
13 | CCOc1ccc(CN(C)C(=O)c2nc(N3CCCC3)ncc2Cl)cc1 | -1.93
14 | O=C(CCn1cccn1)NCCOc1cccc(Cl)c1 | -3.1
15 | CNCc1cn(C2CCN(C(=O)NCc3ccco3)CC2)nn1 | 0.812
16 | CCOC(=O)c1n[nH]cc1CN1CCOC(Cc2ccc(OC)cc2)C1 (stereo not given) | 2.27
17 | COc1ccccc1OCCN(C)Cc1c(C2CC2)[nH]c2ncccc12 | 11.7
18 | CC(C)(C)C(NC(=O)CCCS(C)(=O)=O)c1ccc(F)cc1F (stereo not given) | 7.18
19 | CCSc1cccc(NCc2cccnc2)c1 | -1.67
20 | CCOC(=O)N(C)CC(=O)NCCc1coc(-c2ccc(C)cc2)n1 | -1.7

Row | Compound | Percent Effect [%]
21 | CCc1ccc2nc(C)cc(C(=O)N[C@@H]3CCCNC3)c2c1 | -2.76
22 | COc1cccc([C@@]2(O)CC[C@@H]3CN(C(=O)c4c[nH]nc4C)C[C@@H]32)c1 | 10.8
23 | NC(=O)NC(CC(=O)N1CCc2sccc2C1)c1ccccc1F (stereo not given) | 3.63
24 | CC(C)c1ccc(S(=O)(=O)NC2CCN(CC(F)(F)F)C2)cc1 (stereo not given) | 8.13
25 | COc1ccc(CCN2CCCC(n3cncn3)C2)cc1 (stereo not given) | 0.286
26 | Cc1cccc(S(=O)(=O)NC2CCN(CC(F)(F)F)C2)c1 (stereo not given) | -6.29
27 | CC(C)c1nc(C2CCCN2CCNS(C)(=O)=O)no1 (stereo not given) | 9.75
28 | Fc1ccc(C2(c3noc(CCN4CCCCO4)n3)CCOC2)cc1 (stereo not given) | 5.16
29 | COc1cc2c(cc1CNCc1ccnc(-n3cccn3)c1)OC(C)C2 (stereo not given) | -1.78
30 | O=C(CCCn1ccnc1)NC1CCCN(c2ccccc2Cl)C1 (stereo not given) | 6.12
31 | O=c1[nH]nc(CNCc2ccc(OC34CCCN(CC3)C4)cc2)[nH]1 (stereo not given) | -7.25
32 | CC1COCCN1C(=O)Cc1cc(Cl)c2c(c1)OCCCO2 (stereo not given) | 7.18
33 | O=C(COc1cccnc1)NCc1nncn1C1CCCCC1 | -3.67
34 | O=C(c1ccnc(-n2cnnc2)c1)N1CCCC2(CCOC2)C1 (stereo not given) | -4.79
35 | CC(c1ccon1)N(C)S(=O)(=O)NCc1ccccc1 (stereo not given) | 2.51
36 | Cc1c(C(=O)NC2CCCC2)nnn1-c1ccccc1 | -3.83
37 | Cc1ncsc1C(=O)NCCCN1CCCCCC1=O | -10
38 | Cc1cc(N2CCN(Cc3ccsc3)C(CCO)C2)nc(N)n1 (stereo not given) | 0.121
39 | CN1CCC(Nc2cc(Cl)ccc2OCC(F)(F)F)C1=O (stereo not given) | -5.49
40 | CC(c1nc(C2CC2)no1)N1CCc2c(ncn2C2CC2)C1 (stereo not given) | 11.4
